# Laboratory results published in PubChem BioAssay AID445 (National Center for Advancing Translational Sciences (NCATS), 2006).
# Hit rate of the full screen: of about 110,000 compounds, about 40 (0.04%) were called active. About 22% were inconclusive and are not listed. This is one part of a sample in which actives are shown more often than they occur. Values without a mark were called inactive. Calls follow the shape of the dose curve; as a rule, active = well fitted curve in the direction sought with a large enough effect in the signal ratio (not every such curve was filed as active); inconclusive = small, poorly fitted or top-dose-only effect, or a change in a side signal; inactive = flat fitted curve, though single readings scatter; the % refers to the signal ratio.
# Experiment: IkB Signaling;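 also: 0% = basal untreated cells and 100% = reference inhibitor full response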
# Details: ABC-DLBCL IkBa-CBG/CBR dual luciferase ratio, 4 h; series mostly up to 57.1 µM; IkBa stabilization activation: at the top concentration
# Text: NIH Molecular Libraries Screening Centers Network [MLSCN]
# NIH Chemical Genomics Center [NCGC]
# Nuclear factor kappa-B (NF-kappa-B) plays an important role in normal B cell development and survival. Diffuse large B cell lymphoma (DLBCL) is the most commonly observed type of non-Hodgkin's lymphoma. Gene expression analysis has identified an activated B cell-like subtype of DLBCL (ABC-DLBCL) which expresses known NF-kappa-B target genes. […] However, targets upstream of IKK have been largely unexplored and so nodes upstream of IKK in the NF-kappa-B pathway remain untested due to the lack of chemical probes.
# A cell-sensor assay for I-kappa-B-alpha stabilization was developed with NIH investigator Dr. R. Eric Davis in Dr. Louis M. Staudt's laboratory. The assay uses green (CBG68) and red (CBR) emitting beetle luciferases [Chroma-Glo(TM) developed by Promega Corp.] where the green luciferase is fused to I-kappa-B-alpha and the red luciferase is present in its native state. Both luciferase genes are stably present in the OCI-Ly3 human ABC DLBCL cell line, but their expression is under the control of tetracycline-inducible promoters. Following the addition of doxycycline to induce expression of the luciferases, the green luminescence in control cultures rises only slowly because the CBG fusion partner I-kappa-B-alpha is targeted by IKK activity for rapid degradation. In contrast, green luminescence rises rapidly in the presence of proteasome inhibitors or IKK inhibitors. The rise in red luminescence of CBR is not affected by proteasome or IKK inhibitors, and serves as normalization for cell number and nonspecific effects. Compounds were screened as a concentration-titration series that ranged from 57 uM to 0.7 nM.
# NCGC Assay Protocol Summary:
# Cells were seeded in 1536-well plates at 5000 cells/3ul in IMDM medium containing 0.5% FBS, w/o phenol red, L-glutamine, 25 mM HEPES, 3 mg/ml sodium bicarbonate. After centrifugation for 1 min. at 1000 rpm, 23 nl of compounds or DMSO were delivered to each well using a pin tool. Then 1ul 80ng/ml doxycycline was dispensed into white solid 1536-well plates and the plates were incubated at 37C/5% C02 in a cell incubator for 4 hrs. Then 4 ul Chroma-Glo luminescent substrate mix (Promega) was added to each well. The plate was incubated at R.T. for 10-15 min. The plates were measured on a ViewLux plate reader for green luminescence (540/20 nm filter) and red luminescence (618/8 nm filter). The green and red luminescent signals were corrected for red and green luminescence filter overlap using previously determined filter calibration constants (determined using the procedure outlined in the Promega Technical Manual). The %Activity was determined from the ratio of corrected green/red luminescent values. Green luminescent and ratio %Activity was determined by normalizing to the difference in signal between basal cells (0% Activity) and cells incubated with 10 uM of the proteasome inhibitor MG-132 (100% Activity). Red luminescent %Activity was normalized to the difference between red luminesence in basal cells (0%Activity) and zero luminescence (-100% Activity).
# Concentration-response curves were fitted to the signals arising from the green luminescence (I-kappa-B-alpha-luciferase fusion; IkB-luc) and the red luminescence (unfused luciferase; luc) as well as the calculated ratio. The concentration-effect curves were then classified based on curve quality (r2), response magnitude and degree of measured activity. Compounds were then categorized based on their concentration-response curves for all three datasets (Ikb-luc, luc and ratio).
# Keywords: IKK, I-kappa-B, IkB, IkBa, cytotoxicity, luminescence, MLSMR, MLSCN, NIH Roadmap, qHTS, NCGC
row,SMILES,IkBa stabilization activation
1,COc1ccccc1NC(=O)CN1C(=O)c2ccccc2Sc2ccc(C(=O)N3CCCC3)cc21,12.1%
2,COc1cc(OC)c(OC)cc1/C=C/c1nc2ccccc2c(=O)n1-c1ccc(Br)c(C)c1,-1.32%
3,COc1ccc(C)cc1NC(=O)C(=O)NCCc1sc(-c2cccc(C)c2)nc1C,-0.998%
4,O=C(NCc1ccc(F)cc1)c1ccc2nc(N3CCCCC3)sc2c1,-0.827%
5,COc1cc(NC(=O)C2=CC(c3ccco3)=NS(=O)(=O)N2C)cc(OC)c1OC,1.1%
6,CCCCOC(=O)CSc1ncnc2sc3c(c12)CCC(C)C3 (stereo not drawn),3.48%
7,CCOC(=O)c1ccc(-c2ccc(/C=C(\C#N)C(=O)Nc3ccc(C)cc3)o2)cc1,-0.769%
8,CCOc1ccc2nc(N3CCCC(C(=O)Nc4cc(C)ccc4C)C3)sc2c1 (stereo not drawn),-0.374%
9,CC(NC(=O)CCc1cn(Cc2ccccc2Cl)c2ccccc12)c1ccccc1 (stereo not drawn),2.65%
10,Cc1cc(OC(C)C(=O)Nc2sc3c(c2C(N)=O)CCCC3)ccc1Cl (stereo not drawn),-3.34%
11,Cc1cc(C)cc(NS(=O)(=O)c2ccc(-c3cc(C)no3)s2)c1,2.64%
12,O=c1cc(-c2ccccc2)n2c(SCc3ccccc3)nnc2[nH]1,49.6%
13,CCC(=O)N1CCc2cc(CNC(=O)Nc3ccccc3Cl)ccc21,0.103%
14,O=C(CC1Oc2ccccc2NC1=O)NCc1ccc(F)cc1 (stereo not drawn),2.65%
15,CCN(CC)c1ccc(NS(=O)(=O)c2cc(-c3cc(C)no3)ccc2C)c(C)c1,0.135%
16,Cc1ccc2nc(-c3ccc(C)c(NC(=O)Cc4ccccc4)c3)oc2c1,-2.33%
17,Cc1ccc2ncc(C(=O)Nc3ccc(OC(F)(F)F)cc3)c(=O)n2c1,-2.93%
18,COCCCNC(=O)c1c(NC(=O)c2cc(=O)c3cc(C)c(C)cc3o2)sc2c1CCCC2,-1.3%
19,O=C1OC(C(=O)Nc2cccc(Br)c2)Cc2ccccc21 (stereo not drawn),-0.928%
20,Cc1cccc(-c2nc(SCc3ccc(Br)cc3)n3[nH]c(=O)cc3n2)c1,-5.03%
21,COc1ccc(NS(=O)(=O)c2cc3c(cc2C)N(C(C)=O)CCO3)cc1,12.8%
22,COc1ccccc1-c1noc(-c2ccc(NCc3ccccc3)c([N+](=O)[O-])c2)n1,-0.999%
23,COc1cc(NC(=O)NCC2CCN(Cc3ccc(C)cc3)CC2)cc(OC)c1OC,2.66%
24,Cc1ccc(-c2nc(Cn3c(=O)cc(-c4ccccc4)c4c(C)nn(C)c43)c(C)o2)cc1,-0.408%

row,SMILES,IkBa stabilization activation
1,COC(=O)c1c(NC(=O)c2cc(=O)c3c(C)cc(C)cc3o2)sc2c1CCCC2,-1.94%
2,Cc1ccc2sc(N(Cc3cccnc3)C(=O)C3COc4ccccc4O3)nc2c1C (stereo not drawn),-0.437%
3,CC(=O)c1ccc(NC(=O)COc2ccccc2-c2nc(-c3ccccc3)no2)cc1,-2.41%
4,Cc1cc(C)n(-c2ccc(Cl)c(C(=O)O)n2)n1,1.24%
5,COC(=O)c1cc2occc2n1Cc1nc(-c2ccccc2C)oc1C,-1.31%
6,Cc1ccc(C)c(CN2C(=O)c3ccccc3S(=O)c3ccc(C(=O)N4CCOCC4)cc32)c1 (stereo not drawn),0.246%
7,CCCN1CCN(CCCNC(=O)c2cnn(-c3ccc(C)cc3)c2-n2cccc2)CC1,-2.29%
8,CCOc1ccccc1CNC(=O)c1cnc2c(-c3ccc(OCC)c(OCC)c3)c(C)nn2c1C,-1.18%
9,NC(=O)C1CCN(C(=O)c2cccc(NC(=O)c3nsc4ccccc34)c2)CC1,-1.38%
10,Cc1ccc(F)cc1S(=O)(=O)N1CCC(c2nc3ccccc3s2)CC1,1.9%
11,Cc1ccc(Cn2c(CCCNC(=O)C3CCCCC3)nc3ccccc32)cc1,0.788%
12,Cc1nc2nc(SCC(=O)N(Cc3ccccc3)C(C)C)nn2c(C)c1Cc1ccccc1Cl,3.24%
13,CC(C)c1ccc(NC(=O)Cn2c3ncccc3c(=O)n2-c2ccccc2)cc1,-1.21%
14,CC1=C(c2ccc(C)c(C)c2)S(=O)(=O)NC1=NCc1ccccc1Cl,1.34%
15,CCc1nn(CC(=O)Nc2cc(C)cc(C)c2)c(=O)c2cc3sccc3n12,-1.09%
16,CCN1CCN(c2ncc3c(n2)CC(c2ccccc2O)CC3=O)CC1 (stereo not drawn),0.899%
17,Cc1ccc2oc(=O)c3cnn(CC(=O)NCc4ccccc4Cl)c3c2c1,0.266%
18,Cc1cccc(NC(=O)CSc2nc3c([nH]c4ccccc43)c(=O)n2-c2cc(C)cc(C)c2)c1,-1.03%
19,Cc1ccc(N(C)C(=O)C2CCN(S(=O)(=O)c3ccc4c(c3)CCCN4C(=O)C3CCC3)CC2)cc1,2.75%
20,CN(C)CCN(Cc1ccccc1)S(=O)(=O)c1csc(C(N)=O)c1,-0.756%
21,CCc1nn(CCCC(=O)NC(C)c2ccccc2)c(=O)c2cc3occc3n12 (stereo not drawn),0.87%
22,O=C(NC1CC(=O)N(c2ccc(F)cc2)C1)c1cccs1 (stereo not drawn),0.355%
23,CCOc1cccc2sc(N3CCN(C(=O)C4CC4)CC3)nc12,-4.76%
24,Cc1ccccc1OCC(=O)Nc1c(C(=O)Nc2ccccc2F)oc2ccccc12,-0.867%
